# Measured values published in PubChem BioAssay.
# Activity calls are given as the source filed them.
# Tests used:
# [1] = test system: Plasmodium falciparum Sir2 (PF13_0152, Sir2A); assay: pfSir2 binders on small-molecule microarrays, primary screen, biochemical, small-molecule microarray, 635 nm fluorescence (AID 1098); settings: small-molecule microarray binding, fluorescence 635 nm; higher = more signal;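 further: score merges spot fluorescence intensity with its signal-to-noise ratio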
# [2] = small-molecule microarray binders of probe aDKK1, primary screen, biochemical, biotinylated probe, 635/667 nm fluorescence (AID 1099); settings: higher = more signal;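 further: score merges 667nm spot fluorescence with signal to noise across triplicate slides; reference of the scale not given here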
# [3] = small-molecule microarray binders of probe aCHRDL2, primary screen, biochemical, biotinylated probe, 635/667 nm fluorescence (AID 1100); settings: higher = more signal
# [4] = splicing luciferase reporter signal modulators, primary screen, spliceosome inhibition project, cell-based, HEK293, splice +/- reporter (AID 1101); settings: luminescence, 24 h, higher = more signal, called active from +8 up or from −8 down;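 further: HEK293 cells carrying a splicing-competent luciferase reporter gene; test concentration not given here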
# [5] = target: Fibroblast growth factor 10 (Homo sapiens) (UniProt O15520); assay: FGF10 binders on small-molecule microarrays, primary screen, biochemical, small-molecule microarray, 635 nm fluorescence (AID 1102); settings: FGF10 binding, fluorescence 635 nm, higher = more signal
# [6] = test system: glycogen synthase kinase-3 (GSK3A per assay name; protocol says GSK3B); assay: GSK3 binders on small-molecule microarrays, primary screen, biochemical, small-molecule microarray, 635 nm fluorescence, GSK3A (AID 1103); settings: small-molecule microarray binding, fluorescence 635 nm; higher = more signal; further: the record names both GSK3A and GSK3B
# [7] = target: Epidermal growth factor receptor (Homo sapiens) (UniProt P00533); assay: EGFR binders on small-molecule microarrays, primary screen, biochemical, small-molecule microarray, 635 nm fluorescence (AID 1104); settings: EGFR binding, higher = more signal;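 further: score merges 667 nm emission intensity with spot signal to noise over triplicate slides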
# [8] = target: Follistatin-related protein 3 (Homo sapiens) (UniProt O95633); assay: FSTL3 binders on small-molecule microarrays, primary screen, biochemical, small-molecule microarray, 635 nm fluorescence (AID 1105); settings: FSTL3 binding, higher = more signal;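 further: score merges emission near 667 nm and signal to noise per printed spot across three slides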
# [9] = target: Dickkopf-related protein 1 (Homo sapiens) (UniProt O94907); assay: DKK1 binders on small-molecule microarrays, primary screen, biochemical, small-molecule microarray, 635 nm fluorescence scan (AID 1106); settings: DKK1 binding, higher = more signal;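 further: score merges emission near 667 nm with signal to noise over three replicate slides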
# [10] = test system: Inhibin beta A chain (activin A); assay: INHBA (activin A) binders on microarrays, primary screen, biochemical, small-molecule microarray, 635 nm fluorescence scan (AID 1107); settings: small-molecule microarray binding, higher = more signal;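 further: mouse activin A protein probed at 4.33 µg/mL on printed slides; score merges bound-protein fluorescence near 667 nm with spot signal-to-noise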
# Epidermal growth factor receptor (Homo sapiens), sequence (P00533 whole entry, looked up): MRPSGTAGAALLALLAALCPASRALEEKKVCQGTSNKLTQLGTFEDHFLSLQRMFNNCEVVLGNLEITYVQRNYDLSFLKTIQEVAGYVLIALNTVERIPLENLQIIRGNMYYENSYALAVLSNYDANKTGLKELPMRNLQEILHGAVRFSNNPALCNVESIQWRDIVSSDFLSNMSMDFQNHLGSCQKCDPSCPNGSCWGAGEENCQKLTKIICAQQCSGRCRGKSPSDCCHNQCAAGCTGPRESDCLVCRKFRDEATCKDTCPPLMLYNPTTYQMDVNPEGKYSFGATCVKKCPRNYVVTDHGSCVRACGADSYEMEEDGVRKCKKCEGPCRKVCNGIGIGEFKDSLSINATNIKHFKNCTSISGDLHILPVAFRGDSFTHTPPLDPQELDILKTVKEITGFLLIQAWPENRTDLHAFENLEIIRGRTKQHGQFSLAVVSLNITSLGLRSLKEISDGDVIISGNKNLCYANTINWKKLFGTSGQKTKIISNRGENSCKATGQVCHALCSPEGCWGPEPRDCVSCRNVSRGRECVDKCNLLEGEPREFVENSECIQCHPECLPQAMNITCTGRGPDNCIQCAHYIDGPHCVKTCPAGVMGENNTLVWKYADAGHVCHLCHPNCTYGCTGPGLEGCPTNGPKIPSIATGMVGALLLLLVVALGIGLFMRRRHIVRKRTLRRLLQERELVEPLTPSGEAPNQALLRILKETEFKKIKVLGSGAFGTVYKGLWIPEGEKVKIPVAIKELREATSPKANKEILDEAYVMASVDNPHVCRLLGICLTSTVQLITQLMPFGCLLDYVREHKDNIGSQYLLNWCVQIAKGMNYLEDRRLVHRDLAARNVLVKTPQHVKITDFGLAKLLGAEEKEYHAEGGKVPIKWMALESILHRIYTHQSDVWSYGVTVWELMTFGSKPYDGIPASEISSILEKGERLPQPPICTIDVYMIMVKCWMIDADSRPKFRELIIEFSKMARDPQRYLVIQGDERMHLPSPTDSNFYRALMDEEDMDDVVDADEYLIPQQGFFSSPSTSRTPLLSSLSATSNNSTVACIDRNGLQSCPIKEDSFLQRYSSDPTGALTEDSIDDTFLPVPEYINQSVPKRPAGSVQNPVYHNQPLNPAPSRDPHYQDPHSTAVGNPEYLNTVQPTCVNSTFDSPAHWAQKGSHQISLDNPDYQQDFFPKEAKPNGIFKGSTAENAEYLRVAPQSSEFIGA
# Fibroblast growth factor 10 (Homo sapiens), sequence (O15520 whole entry, looked up): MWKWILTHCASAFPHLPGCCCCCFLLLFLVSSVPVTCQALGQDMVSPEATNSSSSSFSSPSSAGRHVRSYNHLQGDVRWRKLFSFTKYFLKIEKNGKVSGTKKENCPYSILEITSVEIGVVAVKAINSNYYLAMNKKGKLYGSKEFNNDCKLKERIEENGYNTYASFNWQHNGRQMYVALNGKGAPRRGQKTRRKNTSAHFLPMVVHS
# Dickkopf-related protein 1 (Homo sapiens), sequence (O94907 whole entry, looked up): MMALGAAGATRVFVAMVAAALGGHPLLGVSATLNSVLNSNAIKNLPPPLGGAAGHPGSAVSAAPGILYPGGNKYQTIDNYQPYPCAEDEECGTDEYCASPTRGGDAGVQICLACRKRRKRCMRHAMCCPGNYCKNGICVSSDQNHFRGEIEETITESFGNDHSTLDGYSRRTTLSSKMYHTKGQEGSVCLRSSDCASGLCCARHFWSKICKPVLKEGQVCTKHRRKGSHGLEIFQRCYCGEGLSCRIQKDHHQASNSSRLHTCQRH
# Follistatin-related protein 3 (Homo sapiens), sequence (O95633 whole entry, looked up): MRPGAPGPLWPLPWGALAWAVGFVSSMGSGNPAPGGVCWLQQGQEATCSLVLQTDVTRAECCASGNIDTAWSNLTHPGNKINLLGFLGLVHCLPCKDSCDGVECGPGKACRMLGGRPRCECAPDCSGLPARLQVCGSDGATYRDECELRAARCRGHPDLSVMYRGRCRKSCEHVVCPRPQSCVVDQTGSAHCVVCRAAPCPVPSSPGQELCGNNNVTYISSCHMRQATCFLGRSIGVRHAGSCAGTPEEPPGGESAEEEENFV
SMILES,composite z-score [1],composite z-score [2],composite z-score [3],z-score [4],composite z-score [5],composite z-score [6],composite z-score [7],composite z-score [8],composite z-score [9],composite z-score [10]
O=C1NC(=O)C2C1C=CC(C(O)Cc1ccccc1)N2Nc1ccccn1 (stereo not given),0.0468,0.133,-0.321,-0.818 (inactive),0.156,0.0157,0.377,0.233,0.0833,0.97
CC(C)[C@H](NC(=O)OC(C)(C)C)[C@@H](O)CC(=O)OC(C)(C)C,-1.02,-0.298,-0.215,-0.566 (inactive),-0.658,-1.38,-0.664,-0.746,-0.327,0.0055
CC(CCC(=O)OC[C@H]1O[C@H](C#Cc2ccccc2)C=C[C@@H]1Oc1ccc(C)cc1)=NOC[C@@H](O)[C@H]1O[C@@H]2OC(C)(C)O[C@@H]2[C@H]1O,0.373,-0.339,-0.505,0.29 (inactive),-0.369,-0.579,-1.03,-0.638,-0.335,0.302
COC(=O)[C@H](C)NC(=O)CCC1CC(OC(=O)NCCc2ccc(F)cc2)CC2(CCCC(COC(=O)NCC(c3ccccc3)c3ccccc3)O2)O1 (stereo not given in full),0.713,-0.389,-0.498,-0.527 (inactive),0.377,0.756,0.384,0.691,0.457,-0.0097
CN(C)c1ccc(C(O)C2C=CC3C(=O)N(c4ccccc4)C(=O)C3N2Nc2ccccc2F)cc1 (stereo not given),1.58,0.407,0.792,-0.947 (inactive),-0.235,1.23,-0.675,0.206,-0.606,0.941
CC1(C)OCC(C(O)C2=CCCCC2=O)CO1 (stereo not given),1.04,-0.137,-0.704,0.733 (inactive),0.694,0.999,0.625,0.859,0.717,1.6
CC(C)NC(=O)[C@@]1(c2ccc([N+](=O)[O-])cc2)CC(=O)N(CC23CC4CC(CC(C4)C2)C3)[C@@H]1c1ccc(CO)cc1I,0.504,0.921,0.197,0.278 (inactive),0.0738,1.12,0.353,0.252,0.208,0.197
